ELG1 repair inh: inhibitors of ELG1-dependent DNA repair in HEK293T cells. HEK293T ELG1-luciferase reporter, luminescence, 16 h; DNA damage induced by 5-fluorouridine. Potency, µM (titrated, usually from 46.1 µM), without a hit: top-dose activity change, negative = inhibition, actives largely listed as inhibitors. 330,000 tested, 2.3% active; also: % is scaled to controls: 0 for no effect and ±100 for the full control effect; nearly all actives have a fitted effect of over 55% in size
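In this reporter screen, reduction of luminescence relative to DMSO vehicle indicated activity. Compounds and 5-fluorouridine were added together to 2,000 cells per well, incubated for 16 hr at 37 °C, then developed with ONE-Glo.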
FLuc counter: counter-screen for miR-21 project: firefly luciferase inhibitors or activators | P08659 | Potency, µM (highest dose often 57.5 µM), for inactives: top-dose activity change, negative = inhibition, usual class: inhibitors | 360,000 tested, 6.9% active | AID 588342 | purified FLuc, Km substrates, luminescence inhibition;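 also: plate controls were vehicle for no effect and reference inhibitor for full effect; nearly all actives have a fitted effect of over 55% in size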
Target sequence (P08659 whole entry, looked up): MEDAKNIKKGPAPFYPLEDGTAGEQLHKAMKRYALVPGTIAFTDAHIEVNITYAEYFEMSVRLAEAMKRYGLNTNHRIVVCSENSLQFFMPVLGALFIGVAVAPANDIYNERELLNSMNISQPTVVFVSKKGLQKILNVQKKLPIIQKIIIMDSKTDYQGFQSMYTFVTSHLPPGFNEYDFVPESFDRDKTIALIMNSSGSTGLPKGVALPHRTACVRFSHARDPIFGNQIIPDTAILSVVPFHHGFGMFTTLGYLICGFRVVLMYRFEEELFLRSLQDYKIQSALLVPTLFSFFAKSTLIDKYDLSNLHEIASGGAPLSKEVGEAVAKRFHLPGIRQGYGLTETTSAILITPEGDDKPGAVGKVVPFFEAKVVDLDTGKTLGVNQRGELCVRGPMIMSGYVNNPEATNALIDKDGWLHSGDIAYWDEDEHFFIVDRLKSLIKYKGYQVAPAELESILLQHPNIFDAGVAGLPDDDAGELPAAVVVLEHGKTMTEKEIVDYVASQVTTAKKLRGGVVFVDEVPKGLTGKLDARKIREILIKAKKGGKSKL
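Biochemical qHTS of compounds, final roughly 60 µM downward over six points, against 10 nM purified firefly luciferase using Km concentrations of substrates (10 uM D-luciferin, 10 uM ATP) in Tris acetate pH 7.5 buffer; luminescence output.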
Rab9 promoter act: activators of Rab9 promoter; Potency, µM (titrated, usually from 9.22 µM), for the others: at the highest dose activation, negative = inhibition, actives largely listed as activators; 320,000 tested, 2.8% active; Huh7 Rab9 promoter-luciferase reporter, luminescence, 24 h; also: % of control where 0% means no effect; nearly all actives have a fitted effect of over 60% in size
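Huh7 cells stably carrying Rab9 promoter–luciferase reporter, plated 1500 cells/well, compound added after 2 h and incubated 24 h at 37 °C; luciferase luminescence then read after 10 min with detection reagent.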
SMN2 splice enh: increases expression of the SMN2 splice variant; HEK293 SMN2-luciferase splicing reporter, luminescence, 30-36 h; Potency, µM (titrated, usually from 46.1 µM), for the others: at the top dose activity change, positive = activation, actives largely listed as activators; 210,000 tested, 2.8% active; also: % of control where 0% means no effect; nearly all actives have a fitted effect of over 55% in size
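HEK293 cells carry an SMN2 minigene-luciferase reporter in which exon 7 inclusion puts luciferase in frame. Cells were seeded at 2000 cells/well, attached for 10-12 hours, then exposed to compounds for 30-36 hours at 37C before ONE-Glo luminescence.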
NPC1 prom act: activates the NPC1 promoter. Huh7 NPC1 promoter luciferase reporter, 24 h. Potency, µM (titrated, usually from 9.22 µM), inactives show at the top dose activation, usual class: activators. 320,000 tested, 2.4% active; also: % of control where 0% means no effect; nearly all actives have a fitted effect of over 60% in size
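Luciferase expression driven by the NPC1 promoter was measured in stably transfected Huh7 cells after a 24 h compound incubation, using a luciferase reagent and a luminescence read.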
ELG1 genotoxic: inducers of genotoxicity in HEK293T ELG1-luciferase cells. AID 504466. Potency, µM (doses to about 46 µM), for the others: top-dose activity change, positive = activation, usual class: activators. 330,000 tested, 1.3% active. HEK293T ELG1-luciferase reporter, luminescence, 16 h; also: % of control where 0% means no effect; nearly all actives have a fitted effect of over 60% in size
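After overnight (16 hr) compound treatment at 37 °C, ELG1-luciferase HEK293T cells were lysed with ONE-Glo; luminescence quantified 30 min later at room temperature.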
* = called active by the depositor; ? = inconclusive; . = no result shown. An excerpt weighted towards active compounds, which were near 9.3% of everything screened. Calls follow the shape of the dose curve; as a rule, active = well fitted curve in the direction sought with a large enough effect; inconclusive = small, poorly fitted or top-dose-only effect, or another doubt; inactive = no such curve, though single readings can be large; an effect the other way counts as inactive or inconclusive. Potency is read from the fitted curve at half-maximal effect.

SMILES | ELG1 repair inh | FLuc counter | Rab9 promoter act | SMN2 splice enh | NPC1 prom act | ELG1 genotoxic
Cc1nc2oc3ccc(Cl)cc3c(=O)c2cc1C(=O)O | ? | 24µM* | ? | . | ? | 16%
O=C(NNc1ccc(O)cc1)c1ccc(Br)cc1 | 5.8µM* | ? | 1% | -34% | -4% | 3%
CC(=O)Nc1cc(C(=O)OCC(=O)c2ccc(C)cc2)ccc1C | ? | 6µM* | 2.2µM* | ? | 4µM* | ?
CC1(C)CC(=O)C(C(c2ccncc2)C2C(=O)CC(C)(C)CC2=O)C(=O)C1 | 5% | 2% | -2% | -3% | 2% | 0%
Cc1ccn2c(Nc3ccccc3)c(-c3c[nH]c4ccccc34)nc2c1 | . | -14% | . | 11µM* | . | .
CCOc1ccc(NC(=O)CN(c2ccccc2OCC)S(=O)(=O)c2ccccc2)cc1 | . | 4% | . | -27% | . | .
Cc1cc([N+](=O)[O-])ccc1NCc1ccc2ccccc2c1 | 2% | -3% | -4% | -18% | 7% | -8%
CC(C)NC(=O)N(C)C[C@H]1Oc2ccc(NS(=O)(=O)c3ccccc3)cc2C(=O)N([C@H](C)CO)C[C@@H]1C | 25% | . | . | . | . | 2%
Cc1cc(C)c2c(=O)n(CC(=O)Nc3ccc(Cl)cc3)sc2n1 | 20% | 7.6µM* | 2% | . | -1% | 0%
CC12COC3(C(=O)Nc4ccc5ccccc5c4)CC1CCC32C (centres undefined) | ? | 15µM* | ? | 11µM* | ? | ?
Oc1c(N=Nc2ccccn2)ccc2ccccc12 | ? | 1.3µM* | -9% | -67% | -5% | ?
COc1cc2cc(CN(CCCN3CCOCC3)Cc3nnnn3Cc3ccccc3)c(=O)[nH]c2cc1OC | 5% | -2% | -6% | . | -5% | 2%
Cc1cc(C(=O)Nc2sc3c(c2C#N)CCCC3)no1 | ? | 2.4µM* | 1.6µM* | 6.3µM* | 3.2µM* | ?
Cc1sc(-n2cccc2)c(C(=O)O)c1C | 17% | -2% | 0% | 4% | -1% | -2%
N#CCCn1cc(/C=C2\NC(=S)N(c3ccccc3)C2=O)c(-c2ccc(-c3ccccc3)cc2)n1 | 0% | 2% | -12% | 2% | -12% | ?
Cc1cc(=O)[nH]c(S/C=C/c2ccccc2)n1 | ? | 5.4µM* | ? | 11µM* | 3.5µM* | 21µM*
CC1CCCCC1NC(=O)CN1c2cccc3cccc(c23)S1(=O)=O (centres undefined) | -13% | 4% | -1% | . | 3% | -3%
Cn1c(NC(=O)c2cccc(Cn3cc(Cl)cn3)c2)nc2ccccc21 | ? | 19µM* | 2.2µM* | 13µM* | 2.2µM* | 10µM*
Cn1cccc1C(=O)C(=O)Nc1cc(Cl)cc(Cl)c1 | ? | ? | ? | -4% | ? | 25%
COc1cnc(-c2ccccn2)nc1Sc1ccc(C)cc1 | 23µM* | -7% | 0% | -104% | -27% | -14%
Cc1cc(N2CCN(c3nc(-c4ccccc4)cs3)CC2)c2ccccc2n1 | ? | 1% | -9% | -62% | -8% | -15%
O=C(/C=C/c1ccc(F)cc1)NC(=S)N1CCN(Cc2ccccc2)CC1 | 13% | -7% | 1% | . | 2% | -2%
COc1ccc(CCNC(=O)CSc2nc(O)c(CCC(C)C)c(=O)[nH]2)cc1OC | 6% | 4% | 3% | -33% | 2% | 3%
COc1ccccc1OCC(=O)N1CCN(c2ccccc2OC)CC1 | . | -2% | . | 2% | . | .
CC(=C\c1ccccc1)/C=C1/SC(=S)N(CCC(=O)Nc2ccccn2)C1=O | 13% | -16% | 0% | . | -1% | 4%
CN(C)S(=O)(=O)N1CCC(Oc2ccc(C(=O)N3C[C@H]4CC[C@H]3C4)cc2)CC1 | 13µM* | 3% | -3% | . | -8% | -15%
COc1ccc(C(=O)N/N=C(\C)CC(=O)Nc2ccc3c(c2)OCCO3)c(OC)c1 | -4% | 0% | -2% | . | -1% | 3%

From PubChem BioAssay
